# This is a sample that favours compounds with a hit; in the whole collection about 1.4% have one here.
# Mtb MenB inh – blocks the Mycobacterium tuberculosis MenB enzyme; MenB enzyme assay, absorbance read-out; inhibition, % (no concentration beside the values); hit rate 0.43% among 100,000; in the data active = inhibition above about 21%, passing the limit was not always enough
# PV pol inh – inhibitors of poliovirus RNA polymerase binding and polymerization; P03300; poliovirus polymerase elongation, fluorescence polarization; active compounds read low; % elongation, % (compound at 16.7 µg/mL); hit rate 0.66% among 150,000; in the data active = % elongation below about 90%
# MbtI inh – inhibitors of Mycobacterium tuberculosis siderophore enzyme MbtI. hit rate 0.89% among 100,000. inhibition, % (concentration not given with the values). AID 493033. purified MbtI enzyme, fluorescence intensity read-out; in the data active = inhibition mostly above about 56%, no sharp cut-off; inactive = mostly below about 77%
# Target sequence (P9WFX0 whole entry, looked up): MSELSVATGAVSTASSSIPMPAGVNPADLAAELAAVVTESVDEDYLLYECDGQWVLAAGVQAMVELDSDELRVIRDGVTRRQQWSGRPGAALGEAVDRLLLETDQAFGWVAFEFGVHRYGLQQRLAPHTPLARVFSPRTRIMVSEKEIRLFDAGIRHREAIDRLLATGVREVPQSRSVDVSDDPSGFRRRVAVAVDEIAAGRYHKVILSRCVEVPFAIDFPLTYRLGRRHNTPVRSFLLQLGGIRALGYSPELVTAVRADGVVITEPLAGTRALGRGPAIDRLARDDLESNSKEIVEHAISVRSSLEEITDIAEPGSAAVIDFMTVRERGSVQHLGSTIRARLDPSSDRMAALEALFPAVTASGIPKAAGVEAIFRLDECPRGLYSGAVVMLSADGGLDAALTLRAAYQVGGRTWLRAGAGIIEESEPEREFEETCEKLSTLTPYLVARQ
# AID504770 – E. coli YBA685 growth inhibition, screen for V. cholerae RctB inhibitors; E. coli YBA685 rctB-dependent plasmid, OD600 growth, 3 h; active compounds read low; z-score (no concentration beside the values); hit rate 0.27% among 130,000; in the data active = z-score below about -2, passing the limit was not always enough
# Active calls of the source: *; i = inactive; · = not tested or not shown; ! = not confirmed by another sample.
SMILES,Mtb MenB inh,PV pol inh,MbtI inh,AID504770
O=C(c1cnccn1)N(Cc1ccc(Cl)cc1)Cc1cc2cc3c(cc2[nH]c1=O)OCCO3,25*,99,-4,0.4
O=c1[nH]c(-c2ccccc2O)nc2sc3c(c12)CCCC3,-4,89*,·,-0.2
COc1ccc(C(c2ccc3cccnc3c2O)N2CCOCC2)cc1 (stereo not given),-64,102,98*,0.2
COc1ccccc1CNC(=O)Nc1noc2c1COc1ccccc1-2,3,105,-8,0.25
CCSc1ccc(SC#N)s1,-76,95,54,-5.2*
O=C1N=C(c2ccccc2)S/C1=C\c1cccs1,-85,97,100*,0.05
CC1=C(C)C(=O)C(NCc2ccccn2)=CC1=O,-2,66*,8,-0.3
Cc1ccc2c(c1Br)C(=C(C#N)C#N)C(=O)N2,-53,84*,-124,-0.3
CC1=C(O)C(=O)C=C2C1=CC=C1[C@@]2(C)CC[C@@]2(C)[C@@H]3C[C@](C)(C(=O)O)CC[C@]3(C)CC[C@]12C,12,102,103*,0.7
COC(=O)c1ccc2nc(NC(=O)CN3C(=O)CCC3=O)sc2c1,-5,75*,·,-0.25
NC(=O)C1CCN(CC(O)COc2ccc3c(c2)OCO3)CC1 (stereo not given),-11,105,-7,-0.55
CC[C@@H](C(=O)C(C)[C@@H](O)[C@H](C)CCc1ccc(C)c(O)c1C(=O)O)C1OC(CC)(C2CC[C@](O)(CC)[C@H](C)O2)C[C@@H]1C (stereo not given in full),-7,101,-213,-0.05
CC1=C(C)C(=O)C(NCc2ccco2)=CC1=O,-120,74*,8,-1.1
Oc1ccc(-c2nc3ccccc3s2)cc1,4,·,103,-2.3*
COC(=O)c1cc(Cn2cc(C(F)(F)F)cc(Cl)c2=O)oc1C,-8,99,9,0.1
COC(=O)c1ccc(-n2c(C)cc(C(=O)CSc3nncs3)c2C)cc1,-29,100,-4,-2.2
CCc1ccc(C(=O)OCC(=O)N2CCCc3ccccc32)cc1,-37,100,-10,-1.1
CN(C(=O)CSc1nncn2c1cc1sccc12)c1ccccc1,33*,98,6,-0.5
O=C(Cn1cnc2ccccc21)Nc1ccccc1,-16,102,-20,-1.2
O=C(O)CSc1ccccc1,-11,102,·,0.3
Cc1ccc(C(=O)Sc2nc(C)cc(C)n2)cc1,-8,103,78*,1.8
O=C(Nc1c[nH]c(=O)[nH]c1=O)NC1CCCC1,4,100,1,-0.6
O=c1c2ccccc2n2c(-c3ccc(Cl)cc3)nnc2n1CCc1ccccc1,·,74*,·,·
COCCNC(=S)c1ccc(N(C)C)cc1,-52,101,62*,-0.35
COc1cccc(OC)c1C(=O)ON=C1C=CC(=O)C=C1,-24,103,83*,-1.3
SMILES,Mtb MenB inh,PV pol inh,MbtI inh,AID504770
CN(C)C(=O)COC(=O)c1cc2ccccc2oc1=O,-23,103,41,-0.95
O=C(CSc1ccccn1)c1ccc(F)cc1,-10,99,86*,1.5
O=C(CSc1nnc(-c2ccoc2)c(-c2ccoc2)n1)c1ccc(-c2ccccc2)cc1,20,98,61*,0.15
Cc1cccc(N2CCN(C(=O)CCCC(=O)N3CCN(c4cccc(C)c4C)CC3)CC2)c1C,-14,101,-1,0.35
CC(C)n1c(O)c(N=NC(=S)NC2CCCCC2)c2ccccc21,-71,104,-1,-2.9*
O=C1OC2C(C(=O)O)Sc3c(sc(=O)n3-c3ccccc3)C2c2cc(Br)ccc21 (stereo not given),39*,100,-7,-1.9
Cc1nc(CSc2n[nH]c(C(C)(C)C)n2)cs1,8,105,-10,0.6
CC1=CC(=O)C=C(C)C1=NS(=O)(=O)c1ccccc1,-11,103,96*,2
O=C1N=c2ccccc2=C1c1sc(N2CCCCC2)nc1O,-40,58*,81,0.15
COc1ccc(-c2oc3ncn4nc(COc5ccc(Cl)cc5)nc4c3c2-c2ccc(OC)cc2)cc1,·,55*,·,·
O=C(Cn1c(=O)oc2ccccc21)Nc1nc2c(s1)CCCC2,·,·,·,-0.85
CCCCCSc1ncnc2c1sc1nc(N3CCOCC3)c3c(c12)CCCC3,·,105,·,·
O=C(O)CCc1ccc(-c2cccs2)n1-c1cccc(O)c1,-4,103,-54,0.05
O=C(Nc1nccs1)C1CCN(S(=O)(=O)c2cccnc2)CC1,·,·,·,-0.75
COc1ccc(N2CCN(C(=O)CCC(=O)NNc3nc4ccccc4c4nc(C)nn34)CC2)cc1,·,87*,·,·
S=c1c(Cl)c(Cl)cnn1Cc1ccccc1,-50,67*,·,0
N#Cc1c(Nc2ccccc2Cl)s[nH]c1=O,-14,102,67,-1.6
CC(=O)Oc1c(O)ccc2c(C)cc(=O)oc12,-6,102,-1,-0.6
O=C(Nc1cccc(Cl)c1)Nc1ccccc1N1CCCCC1,-11,101,-4,-0.25
CC1CCCCN1C(=O)CSc1nnc2c(Cl)cc(Cl)cn12 (stereo not given),6,108,-3,0.25
COc1ccc(/C=C2\SC(=O)N(c3c(C)n(C)n(-c4ccccc4)c3=O)C2=O)cc1OC,-32,81*,87*,0.1
N#CC(C(=O)c1ccco1)c1nc2ccccc2[nH]1 (stereo not given),-8,106,98*,0.25
COc1cccc(OC)c1C(=O)Nc1nnc(CC(C)(C)C)s1,-19,71*,·,-0.25
CCOC(=O)CCc1c(CC(=O)OCC)c[nH]c1/C=N/O,-21,50*,-9,-0.25
Cc1cc(C)c2cccnc2c1O,-11,101,-7,-2.4*
SMILES,Mtb MenB inh,PV pol inh,MbtI inh,AID504770
CC(C)(C)c1cc(CCC#N)cc(C(C)(C)C)c1O,-7,105,-4,0.15
CCN(CC)C(=S)SSC(=S)N(CC)CC,3,99,98*,-1.1
COc1ccc2[nH]cc(C(=O)CSc3nnc(-c4ccoc4)c(-c4ccoc4)n3)c2c1,-62,102,75*,1.2
Cc1ccc(N2C(=O)N(c3ccccc3)C(=N)C2=S)cc1Cl,2,68*,45,-0.95
COc1ccc(OC)c(NC(=O)CSc2ncnc3c2oc2ccccc23)c1,1,101,-1,0.55
O=C(O)CSCC(=O)Nc1cccc2ccccc12,36*,100,11,0.4
COCC(=O)Nc1ccccc1C(C)C,1,98,-7,-0.75
O=c1[nH]cc(NCCO)c(=O)[nH]1,·,·,-6,0.65
OC1CCCN(Cn2nc(-c3ccccc3)n(-c3ccc(F)cc3F)c2=S)C1 (stereo not given),-34,106,-15,-0.95
O=C(CC(c1cccs1)N1Cc2ccccc2C1=O)NCCN1CCOCC1 (stereo not given),2,101,-9,-2.2*
CN(C)C(CNCc1ccc(-n2cnc3ccccc32)cc1)c1ccco1 (stereo not given),32*,101,5,1.3
C[N+](C)(Cc1ccccc1)Cc1ccccc1,-8,107,·,-0.45
COc1ccccc1N1CCN(C(=O)Nc2cn(CC(C)C)c(=O)c3ccccc23)CC1,·,104,·,·
CC(C)N1CCCc2cc(CN)ccc21,29,31,·,0.3
COc1ccc(NC(=O)CSc2nnc(C)n2-c2ccccc2)cc1,·,·,·,-0.9
C=CCN1C(=O)C(C(=O)NC(C)(C)C)C2CC1(C)Oc1ccccc12 (stereo not given),·,·,·,0.15
O=C(COC(=O)c1cc2ccccc2oc1=O)Nc1ncccn1,-21,88*,-96,1.1
CCn1c(=NC(=O)C(C)C)sc2cc(Br)ccc21,-25,105,3,0.7

# Screening results deposited in PubChem by ICCB-Longwood Screening Facility, Harvard Medical School.
